In PubChem BioAssay (NCATS):
Unmarked numbers belong to inactive results. Results filed as inconclusive are left out. Entries that show only a call come without a potency. Activity calls are given as the source filed them. Unless noted, the call rests on the fitted dose curve; in most records, active means well fitted curve in the direction sought with a large enough effect; inconclusive means small, poorly fitted or top-dose-only effect, or another doubt; inactive means no such curve, though single readings can be large; an effect the other way counts as inactive or inconclusive.

Assays:
[1] = S16 Schwann cell PMP22 intronic element firefly luciferase assay (AID 624032); further: nearly all actives have a fitted effect of over 30% in size
How it was run: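 Rat S16 Schwann cells stably carrying firefly luciferase driven by a PMP22 intronic element, in 10% FBS, treated 24 h at 37 C. ONE-Glo luminescence normalized to PTC124 control and DMSO (0%); curves classed by r2, magnitude and activity.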

[2] = system: CP192; test: qHTS profiling for inhibitors of Plasmodium falciparum proliferation (AID 504749); further: nearly all actives have a fitted effect of over 60% in size; conditions: P. falciparum in erythrocytes, SYBR Green DNA, 72 h; series mostly up to 28.7 µM
How it was run: (§1)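 Each compound contacts P. falciparum-infected red blood cells for 72 h at 37 C; lysis buffer (Tris, EDTA, saponin, Triton X, SYBR Green I) is added and fluorescence measured next morning; values normalized to controls.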

[3] = system: CP194; test: as above; conditions: P. falciparum in erythrocytes, SYBR Green DNA, 72 h; series mostly up to 12.8 µM
How it was run: as §1

[4] = system: CP215; test: as above; conditions: P. falciparum in erythrocytes, SYBR Green DNA, 72 h; series mostly up to 28.7 µM
How it was run: as §1

[5] = system: CP247; test: as above; conditions: P. falciparum in erythrocytes, SYBR Green DNA, 72 h; series mostly up to 12.8 µM
How it was run: as §1

[6] = system: CP260; test: as above; conditions: P. falciparum in erythrocytes, SYBR Green DNA, 72 h; series mostly up to 12.8 µM
How it was run: as §1

[7] = system: CP266; test: as above; conditions: P. falciparum in erythrocytes, SYBR Green DNA, 72 h; series mostly up to 28.7 µM
How it was run: as §1

[8] = system: CP297; test: as above; conditions: P. falciparum in erythrocytes, SYBR Green DNA, 72 h; series mostly up to 12.8 µM
How it was run: as §1

[9] = system: CP315; test: as above; conditions: P. falciparum in erythrocytes, SYBR Green DNA, 72 h; series mostly up to 12.8 µM
How it was run: as §1

[10] = system: DIV14; test: as above; conditions: P. falciparum in erythrocytes, SYBR Green DNA, 72 h; series mostly up to 12.8 µM
How it was run: as §1

[11] = system: DIV17; test: as above; conditions: P. falciparum in erythrocytes, SYBR Green DNA, 72 h; series mostly up to 12.8 µM
How it was run: as §1

[12] = system: ICS; test: as above; conditions: P. falciparum in erythrocytes, SYBR Green DNA, 72 h; series mostly up to 12.8 µM
How it was run: as §1

[13] = system: W2; test: as above; conditions: P. falciparum in erythrocytes, SYBR Green DNA, 72 h; series mostly up to 12.8 µM
How it was run: as §1

[14] = biological target: Cytochrome P450 3A4 (Homo sapiens) (UniProt P08684); test: qHTS Assay for Activators of Cytochrome P450 3A4 (AID 885); further: nearly all actives have a fitted effect of over 65% in size; further: potency means the concentration at half of the fitted maximal effect
How it was run: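 Activators are scored by enhanced luminescence from CYP3A4 conversion of luciferin-PPXE (25uM, equal to KM) to luciferin, after 60 min at RT with an NADPH-regenerating system.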

[15] = biological target: Guanine nucleotide-binding protein G(i) subunit alpha-1 (Homo sapiens) (UniProt P63096); test: qHTS Assay for Inhibitors of RGS12 GoLoco Motif Activity (Green Fluorophore) (AID 879);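 further: negative values mean loss of peptide binding seen as reduced polarization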
How it was run: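 A drop in FITC polarization marked displacement of the FITC-tagged RGS12 GoLoco peptide (10 nM) from Gαi1 (50 nM). Compounds were incubated 10 min at room temperature in Tris pH 7.5 buffer containing 150 mM NaCl, 0.1 mM GDP and 0.05% NP40; unlabeled peptide titration served as control.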

[16] = biological target: Pyruvate kinase (Leishmania mexicana) (UniProt Q27686); test: qHTS Validation Assay for Inhibitors of Leishmania Mexicana Pyruvate Kinase (AID 945)
How it was run: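 The enzyme is a highly purified E451W mutant of LmPYK used at 0.2 nM. It converts 0.5 mM PEP and 0.1 mM ADP over 1 h at room temperature; product ATP is quantified by luciferase luminescence relative to DMSO controls.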

[17] = biological target: Pyruvate kinase PKM (Homo sapiens) (UniProt P14618); test: qHTS Assay for Activators of Human Muscle Pyruvate Kinase (AID 954; active means well fitted curve in the direction sought with a large enough effect, not every such curve was filed as active)
How it was run: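 PKM2, human, >95% pure, 0.1 nM; PEP 0.5 mM (Km), ADP 0.1 mM; 50 mM imidazole pH 7.2, 50 mM KCl, 0.01% Tween 20, 0.05% BSA; 1 h RT; luciferase luminescence readout.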

[18] = biological target: Alpha-galactosidase A (Homo sapiens) (UniProt P06280); test: Counterscreen for Glucocerebrosidase Inhibitors: qHTS Assay for Human alpha-Galactosidase at pH 4.5 (AID 992)
How it was run: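 Fluorogenic 4-MU alpha-D-galactoside (80 uM) hydrolysis, 2 nM enzyme, pH 4.5 citrate buffer + 0.005% Tween-20; 20 min RT; NaOH/glycine pH 10 stop; Ex365/Em440. Compounds titrated 0.7 nM–77 uM; Hill-equation AC50.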

[19] = biological target: alpha-glucosidase (Oryza sativa, rice) (UniProt Q653V4); test: Counterscreen for Glucocerebrosidase Inhibitors: qHTS Assay for Rice alpha-Glucosidase at pH 5.0 (AID 997)
How it was run: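 Endpoint fluorogenic assay at pH 5.0: compounds (0.7 nM to 77 uM) titrated against 4 nM rice enzyme and 400 uM 4-MU-alpha-glucoside for 20 min at room temperature; NaOH/glycine stop, read ex 365/em 440 nm, Hill-fitted AC50.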

[20] = biological target: Lysosomal acid glucosylceramidase (Homo sapiens) (UniProt P04062); test: Glucocerebrosidase-p2 (AID 348; in the data active means potency below about 10 µM; further: potency means the concentration at half of the fitted maximal effect); conditions: purified GBA, blue fluorogenic substrate, 40 min
How it was run: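 Normal human glucocerebrosidase (0.2 nM) with blue fluorogenic substrate (80 uM final) in citrate/phosphate pH 5.9 with 10mM sodium taurocholate, 0.01% tween-20; 40 min RT, NaOH/glycine stop; fluorescence Ex 365/Em 440; AC50 from a titration from 0.6 nM upwards.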

Sequence of Lysosomal acid glucosylceramidase (Homo sapiens) (P04062 whole entry, looked up): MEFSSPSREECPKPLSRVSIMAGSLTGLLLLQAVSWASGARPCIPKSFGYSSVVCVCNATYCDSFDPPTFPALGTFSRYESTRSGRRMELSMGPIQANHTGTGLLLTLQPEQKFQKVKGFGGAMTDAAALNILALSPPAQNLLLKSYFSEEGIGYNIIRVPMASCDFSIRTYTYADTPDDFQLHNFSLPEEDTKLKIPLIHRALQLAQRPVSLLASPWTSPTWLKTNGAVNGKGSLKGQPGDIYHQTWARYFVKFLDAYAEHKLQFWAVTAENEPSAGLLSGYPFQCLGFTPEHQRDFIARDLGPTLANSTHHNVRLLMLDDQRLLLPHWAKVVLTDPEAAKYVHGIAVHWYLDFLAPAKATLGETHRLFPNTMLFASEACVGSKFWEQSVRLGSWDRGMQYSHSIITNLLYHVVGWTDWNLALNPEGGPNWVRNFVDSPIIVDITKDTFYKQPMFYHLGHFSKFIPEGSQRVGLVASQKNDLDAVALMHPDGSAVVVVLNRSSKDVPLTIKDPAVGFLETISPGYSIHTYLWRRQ
Sequence of Cytochrome P450 3A4 (Homo sapiens) (P08684 whole entry, looked up): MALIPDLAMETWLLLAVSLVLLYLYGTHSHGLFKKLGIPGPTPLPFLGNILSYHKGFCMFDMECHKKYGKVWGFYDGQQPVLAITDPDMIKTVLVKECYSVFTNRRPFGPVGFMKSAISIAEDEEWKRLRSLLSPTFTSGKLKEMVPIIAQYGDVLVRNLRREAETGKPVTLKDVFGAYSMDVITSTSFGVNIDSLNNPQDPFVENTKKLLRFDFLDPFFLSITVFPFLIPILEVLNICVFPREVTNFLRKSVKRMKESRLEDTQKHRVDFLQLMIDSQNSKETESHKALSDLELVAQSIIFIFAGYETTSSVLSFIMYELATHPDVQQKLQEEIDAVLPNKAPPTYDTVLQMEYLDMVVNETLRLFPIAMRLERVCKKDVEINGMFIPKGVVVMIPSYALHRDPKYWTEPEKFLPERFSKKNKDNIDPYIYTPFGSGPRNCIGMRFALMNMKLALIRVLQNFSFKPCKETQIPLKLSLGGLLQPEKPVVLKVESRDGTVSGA
Sequence of Pyruvate kinase PKM (Homo sapiens) (P14618 whole entry, looked up): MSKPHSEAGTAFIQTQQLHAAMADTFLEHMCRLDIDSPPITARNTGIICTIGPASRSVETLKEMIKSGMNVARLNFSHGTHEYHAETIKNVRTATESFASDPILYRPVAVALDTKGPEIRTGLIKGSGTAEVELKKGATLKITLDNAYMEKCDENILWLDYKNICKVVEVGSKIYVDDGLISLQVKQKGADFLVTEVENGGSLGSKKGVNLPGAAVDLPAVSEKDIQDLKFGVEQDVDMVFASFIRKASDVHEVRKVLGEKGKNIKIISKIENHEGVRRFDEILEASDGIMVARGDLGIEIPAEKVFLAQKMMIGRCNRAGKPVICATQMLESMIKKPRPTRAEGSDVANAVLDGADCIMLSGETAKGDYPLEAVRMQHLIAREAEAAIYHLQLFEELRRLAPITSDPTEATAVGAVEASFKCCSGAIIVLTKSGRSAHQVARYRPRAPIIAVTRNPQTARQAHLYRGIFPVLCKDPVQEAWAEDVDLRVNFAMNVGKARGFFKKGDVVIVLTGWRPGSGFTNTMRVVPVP
Sequence of Guanine nucleotide-binding protein G(i) subunit alpha-1 (Homo sapiens) (P63096 whole entry, looked up): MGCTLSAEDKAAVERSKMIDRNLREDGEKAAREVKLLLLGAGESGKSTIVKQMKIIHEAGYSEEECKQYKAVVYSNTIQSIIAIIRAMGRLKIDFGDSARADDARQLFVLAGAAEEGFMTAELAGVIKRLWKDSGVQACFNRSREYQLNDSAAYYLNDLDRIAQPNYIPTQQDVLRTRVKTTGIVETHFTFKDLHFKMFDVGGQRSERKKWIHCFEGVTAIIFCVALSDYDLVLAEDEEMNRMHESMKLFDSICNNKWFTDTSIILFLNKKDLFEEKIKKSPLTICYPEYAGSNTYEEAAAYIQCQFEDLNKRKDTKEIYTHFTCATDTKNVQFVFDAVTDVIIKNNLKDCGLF
Sequence of Alpha-galactosidase A (Homo sapiens) (P06280 whole entry, looked up): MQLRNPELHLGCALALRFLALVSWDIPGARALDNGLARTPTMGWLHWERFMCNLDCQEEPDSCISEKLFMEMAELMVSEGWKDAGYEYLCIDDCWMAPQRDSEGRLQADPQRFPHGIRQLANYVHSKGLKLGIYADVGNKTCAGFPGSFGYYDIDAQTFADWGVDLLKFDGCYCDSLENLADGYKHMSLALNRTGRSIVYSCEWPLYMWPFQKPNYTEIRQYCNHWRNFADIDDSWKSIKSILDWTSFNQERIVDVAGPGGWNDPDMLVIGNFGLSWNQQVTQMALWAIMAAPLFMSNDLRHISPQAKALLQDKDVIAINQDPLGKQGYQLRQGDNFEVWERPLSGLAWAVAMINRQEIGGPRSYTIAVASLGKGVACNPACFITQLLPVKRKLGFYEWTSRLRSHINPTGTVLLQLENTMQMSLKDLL
Sequence of Pyruvate kinase (Leishmania mexicana) (Q27686 2-499 E452W): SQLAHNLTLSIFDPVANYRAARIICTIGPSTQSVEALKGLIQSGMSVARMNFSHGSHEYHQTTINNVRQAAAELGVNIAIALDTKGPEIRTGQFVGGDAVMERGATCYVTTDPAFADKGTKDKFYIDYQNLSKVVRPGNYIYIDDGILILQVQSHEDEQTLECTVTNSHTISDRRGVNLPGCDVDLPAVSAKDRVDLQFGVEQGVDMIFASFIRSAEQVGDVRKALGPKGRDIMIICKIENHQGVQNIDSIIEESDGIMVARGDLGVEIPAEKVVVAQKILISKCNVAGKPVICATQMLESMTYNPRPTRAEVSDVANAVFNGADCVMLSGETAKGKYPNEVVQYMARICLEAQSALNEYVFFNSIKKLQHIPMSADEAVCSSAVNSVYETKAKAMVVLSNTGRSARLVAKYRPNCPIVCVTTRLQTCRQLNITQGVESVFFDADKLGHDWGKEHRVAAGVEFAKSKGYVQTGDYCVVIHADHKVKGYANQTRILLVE

CN[C@@H](CC(C)C)C(=O)N[C@@H]1C(=O)N[C@H](CC(N)=O)C(=O)N[C@@H]2C(=O)N[C@H]3C(=O)N[C@H](C(=O)N[C@H](C(=O)O)c4cc(O)cc(O)c4-c4cc3ccc4O)[C@H](O)c3ccc(c(Cl)c3)Oc3cc2cc(c3O[C@H]2O[C@@H](CO)[C@@H](O)[C@@H](O)[C@@H]2O[C@@H]2C[C@](C)(N)[C@H](O)[C@H](C)O2)Oc2ccc(cc2Cl)[C@@H]1O
Potency [1]: inactive | Potency [2]: inactive | Potency [3]: inactive | Potency [4]: inactive | Potency [5]: inactive | Potency [6]: inactive | Potency [7]: inactive | Potency [8]: inactive | Potency [9]: inactive | Potency [10]: inactive | Potency [11]: inactive | Potency [12]: inactive | Potency [13]: inactive

O=C(O)/C=C\c1ccc(Cn2ccnc2)cc1
Potency [1]: inactive | Potency [2]: inactive | Potency [3]: inactive | Potency [4]: inactive | Potency [5]: inactive | Potency [6]: inactive | Potency [8]: inactive | Potency [9]: inactive | Potency [10]: inactive | Potency [11]: inactive | Potency [12]: inactive | Potency [13]: inactive

CCCN[C@@H](C)C(=O)Nc1c(C)csc1C(=O)OC
Potency [14]: inactive | Potency [2]: inactive | Potency [3]: inactive | Potency [4]: inactive | Potency [5]: inactive | Potency [6]: inactive | Potency [7]: inactive | Potency [8]: inactive | Potency [9]: inactive | Potency [10]: inactive | Potency [11]: inactive | Potency [12]: inactive | Potency [13]: inactive

NS(=O)(=O)c1cc([C@@]2(O)NC(=O)c3ccccc32)ccc1Cl
Potency [1]: inactive | Potency [2]: inactive | Potency [3]: inactive | Potency [4]: inactive | Potency [5]: inactive | Potency [6]: inactive | Potency [8]: inactive | Potency [9]: inactive | Potency [10]: inactive | Potency [11]: inactive | Potency [12]: inactive | Potency [13]: inactive

Cc1ccccc1[C@@H](OCCN(C)C)c1ccccc1
Potency [15]: inactive | Potency [14]: inactive | outcome [16]: inactive | outcome [17]: inactive | outcome [18]: inactive | outcome [19]: inactive

CC1(C)Oc2ccc(C#N)cc2[C@H](N2CCCC2=O)[C@H]1O
Potency [1]: inactive | Potency [2]: inactive | Potency [3]: inactive | Potency [4]: inactive | Potency [5]: inactive | Potency [7]: inactive | Potency [8]: inactive | Potency [9]: inactive | Potency [10]: inactive | Potency [11]: inactive | Potency [12]: inactive | Potency [13]: inactive

CCCN1C[C@H](CSC)C[C@H]2c3cccc4[nH]cc(c34)C[C@@H]21
Potency [14]: inactive

C[N+]1(C)CCC[C@@H](OC(=O)C(O)(c2ccccc2)c2ccccc2)C1
Potency [1]: inactive | Potency [3]: inactive | Potency [5]: inactive | Potency [6]: inactive | Potency [7]: inactive | Potency [8]: inactive | Potency [10]: inactive | Potency [11]: inactive | Potency [12]: inactive | Potency [13]: inactive

C/C=C\C(=O)N(CC)c1ccccc1C
Potency [14]: 7.94 µM (active) | Potency [1]: inactive | Potency [3]: inactive | Potency [4]: inactive | Potency [5]: inactive | Potency [6]: inactive | Potency [7]: inactive | Potency [8]: inactive | Potency [9]: inactive | Potency [10]: inactive | Potency [11]: inactive | Potency [12]: inactive | Potency [13]: inactive

CC(=O)Nc1c(I)c(C(=O)N[C@H]2[C@@H](O)[C@H](O)[C@H](CO)O[C@@H]2O)c(I)c(N(C)C(C)=O)c1I
Potency [1]: inactive | Potency [2]: inactive | Potency [3]: inactive | Potency [4]: inactive | Potency [5]: inactive | Potency [6]: inactive | Potency [7]: inactive | Potency [8]: inactive | Potency [9]: inactive | Potency [10]: inactive | Potency [11]: inactive | Potency [12]: inactive | Potency [13]: inactive

COC(=O)C1OC(=O)C2OC23[C@]2(C)C(O)CC4C(C)(C)C(OC(C)=O)CC(OC(C)=O)[C@@]4(C)C2CC[C@@]13C (stereo partly specified)
Potency [14]: inactive

CC1(C)S[C@@H]2[C@H](NC(=O)[C@H](C(=O)O)c3ccsc3)C(=O)N2[C@H]1C(=O)O
Potency [1]: inactive | Potency [2]: inactive | Potency [3]: inactive | Potency [4]: inactive | Potency [5]: inactive | Potency [7]: inactive | Potency [9]: inactive | Potency [10]: inactive | Potency [11]: inactive | Potency [12]: inactive | Potency [13]: inactive

CN(C)c1ncc2nc(-c3cccs3)c(=O)n(-c3ccccc3)c2n1
Potency [20]: > 11.4 µM

CS(=O)(=O)Nc1cccc(-c2cncnc2Nc2ccccc2)c1
Potency [20]: > 11.4 µM | Potency [14]: inactive

COc1cccc(Cn2c(=O)cnc3cnc(N4CCOCC4)nc32)c1
Potency [20]: > 11.4 µM

O=c1c(-c2ccc(F)cc2)nc2cncnc2n1Cc1ccc(F)cc1
Potency [20]: > 11.4 µM

O=c1c(O)c(-c2ccc(O)cc2)oc2ccccc12
Potency [14]: inactive

CS(=O)(=O)N1CCC2(CCN(Cc3ccc(C#N)cc3)CC2)CC1
Potency [20]: > 11.4 µM

CCNc1ncc2nc(-c3ccc(F)cc3)c(=O)n(-c3ccccc3)c2n1
Potency [20]: > 11.4 µM

Cc1cnc(CNc2cc(-c3ccccc3CN(C)C)ncn2)cn1
Potency [20]: > 11.4 µM

COc1ccc(C(=O)N2CCC[C@@]3(CCN(Cc4cc(C(F)(F)F)cc(C(F)(F)F)c4)C3)C2)cc1
Potency [20]: > 11.4 µM | Potency [14]: inactive

COc1ccc(CNc2nc(-c3ccc4c(c3)OCO4)nc3ccccc23)c(OC)c1
Potency [20]: > 11.4 µM | Potency [14]: inactive

FC(F)(F)c1ccccc1-c1cc(NCc2cccnc2)ncn1
Potency [20]: > 11.4 µM | Potency [14]: inactive

COc1cccc(Nc2ncc3nc(CCc4ccccc4)c(=O)n(Cc4cccs4)c3n2)c1
Potency [20]: > 11.4 µM | Potency [14]: inactive

CS(=O)(=O)N1CCC[C@@]2(CCN(c3ncccn3)C2)C1
Potency [20]: > 11.4 µM

COc1cccc(Cn2c(=O)c(-c3ccc(F)cc3)nc3cnc(N4CCOCC4)nc32)c1
Potency [20]: > 11.4 µM

COc1ccc(C(=O)N2CCC[C@@]3(CCN(c4cccc(-c5ccccc5)c4)C3)C2)cc1
Potency [20]: > 11.4 µM | Potency [14]: inactive

Cn1c(=O)c(-c2ccc(Cl)cc2)nc2cnc(Oc3ccccc3)nc21
Potency [20]: > 11.4 µM | Potency [14]: 20 µM (active)

CCNc1ncc2nc(-c3cccs3)c(=O)n(Cc3cccc(OC)c3)c2n1
Potency [20]: > 11.4 µM | Potency [14]: inactive

COc1cccc(Cn2c(=O)c(-c3cccs3)nc3cnc(Nc4ccccc4)nc32)c1
Potency [20]: > 11.4 µM

COc1ncc2nc(-c3cc(F)cc(F)c3)c(=O)n(Cc3cccs3)c2n1
Potency [20]: > 11.4 µM

CC(=O)N1CCC2(CC1)CCN(C(=O)Nc1cccc(C#N)c1)CC2
Potency [20]: > 11.4 µM

CN(C)c1ncc2nc(-c3ccc(Cl)cc3)c(=O)n(C3CC3)c2n1
Potency [20]: > 11.4 µM

COc1ccc(-c2nc3cnc(OC)nc3n(Cc3ccc(F)cc3)c2=O)cc1
Potency [20]: > 11.4 µM

Cc1cnc(CNc2cc(-c3cccc(C#N)c3)ncn2)cn1
Potency [20]: > 11.4 µM | Potency [14]: inactive

CS(=O)(=O)Nc1cccc(-c2cc(NCc3cccs3)ncn2)c1
Potency [20]: > 11.4 µM | Potency [14]: inactive

COc1cccc(-c2nccc(NCc3cccs3)n2)c1
Potency [20]: > 11.4 µM | Potency [14]: inactive

N#Cc1cccc(-c2nc(Nc3ccccc3)c3ccccc3n2)c1
Potency [20]: > 11.4 µM

c1ccc(Nc2ncncc2-c2ccc3c(c2)OCO3)cc1
Potency [20]: > 11.4 µM | Potency [14]: inactive
